# POLB inh: DNA polymerase beta (human) inhibition; P06746; Pol beta primer extension/strand displacement, fluorescence kinetic; Potency, µM (top dose mostly 114 µM), without a hit: top-dose activity change, negative = inhibition, actives largely listed as inhibitors; 340,000 tested, 1.3% active; AID 485314; note: potency is the fitted concentration of half-maximal effect; % is set by controls: 0 for no effect and ±100 for the full control effect
#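 Human Pol beta at 10 nM; strand-displacement substrate 50 nM final. Compound exposure 15 min at room temperature before start, reaction 10 min at room temperature.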
# Pol iota inh: DNA polymerase iota (human) inhibition | Potency, µM (titrated, usually from 115 µM), for inactives: at the top dose activity, negative = inhibition, most hits filed as inhibitors | Pol iota fluorescent replication assay, 10 min | 390,000 tested, 1% active; note: potency is the fitted concentration of half-maximal effect
#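 Fluorescent replication assay read twice, at 0 min and 10 min after adding 50 nM (final) substrate. Enzyme (10 nM) and compounds were first incubated 15 min at room temperature; enzyme-free buffer wells were negative controls.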
# Pol eta inh-1: DNA polymerase eta (human) inhibition. Q9Y253. recombinant Pol eta, fluorescent DNA replication assay. Potency, µM (top dose mostly 114 µM), for inactives: top-dose activity change, negative = inhibition, actives largely listed as inhibitors. 390,000 tested, 1.2% active. AID 588591; note: potency is the fitted concentration of half-maximal effect; % is set by controls: 0 for no effect and ±100 for the full control effect
#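 Fluorescent replication assay: 50 nM final substrate added after a 15 min room-temperature compound preincubation with 10 nM enzyme. Signal taken at 0 min and again at 10 min.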
# Pol kappa inh-1: blocks human DNA polymerase kappa activity | purified Pol kappa, fluorescent DNA synthesis assay, 10 min | Potency, µM (series often up to 107 µM), without a hit: at the highest dose activity, negative = inhibition, hits mostly inhibitors | Q9UBT6 | 400,000 tested, 0.53% active | AID 588579; note: potency is the fitted concentration of half-maximal effect; % is set by controls: 0 for no effect and ±100 for the full control effect
#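 Fluorescent qHTS in 1536-well format: enzyme (10 nM) and compound sat 15 min at room temperature before 50 nM substrate (final) was added. Signal taken at 0 and 10 min; no-enzyme buffer wells were negative controls.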
# TDP1 inh: TDP1 (human) enzyme inhibition; AID 485290; Potency, µM (titrated, usually from 130 µM), for inactives: at the highest dose activity change, negative = inhibition, usual class: inhibitors; 350,000 tested, 0.28% active; Q9NUW8; recombinant TDP1, AlphaScreen DNA substrate cleavage; note: potency is the fitted concentration of half-maximal effect; % is set by controls: 0 for no effect and ±100 for the full control effect; nearly all actives have a fitted effect of over 40% in size
# Target sequence (Q9NUW8 whole entry, looked up): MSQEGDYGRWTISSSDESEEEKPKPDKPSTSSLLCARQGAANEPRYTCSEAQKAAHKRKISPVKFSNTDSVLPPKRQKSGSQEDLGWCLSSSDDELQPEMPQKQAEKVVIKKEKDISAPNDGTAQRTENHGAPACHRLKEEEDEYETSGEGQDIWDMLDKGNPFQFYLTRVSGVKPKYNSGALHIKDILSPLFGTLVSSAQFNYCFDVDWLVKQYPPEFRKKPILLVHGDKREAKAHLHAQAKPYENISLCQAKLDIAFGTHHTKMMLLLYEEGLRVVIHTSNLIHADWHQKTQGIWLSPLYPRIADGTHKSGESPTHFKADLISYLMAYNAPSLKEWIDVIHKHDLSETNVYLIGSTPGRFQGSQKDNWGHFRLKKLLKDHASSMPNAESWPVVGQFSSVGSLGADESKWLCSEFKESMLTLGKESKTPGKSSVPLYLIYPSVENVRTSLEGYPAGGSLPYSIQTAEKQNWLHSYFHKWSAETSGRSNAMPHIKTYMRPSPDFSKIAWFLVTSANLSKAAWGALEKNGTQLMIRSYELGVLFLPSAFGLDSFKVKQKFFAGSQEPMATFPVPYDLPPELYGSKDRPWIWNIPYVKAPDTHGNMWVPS
#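 Recombinant human Tdp1 (E. coli-expressed, 1 nM final) preincubated with compounds 15 min at room temperature, then 5'-biotin/3'-phosphotyrosine-FITC DNA substrate (15 nM final) added for 5 min. AlphaScreen beads (10 ug/ml final) added 10 min; cleavage lowers signal.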
# GALK confirm: galactokinase (human) inhibition, confirmation; shares compounds with Pol eta inh-1; purified GALK, Kinase-Glo ATP depletion luminescence; Potency, µM (top dose mostly 115 µM), for inactives: at the top dose activity, negative = inhibition, usual class: inhibitors; 150 tested, 70% active; AID 2015
# Redox cycling: redox cycling activity in phenol red-HRP assay | shares compounds with Pol eta inh-1 | Phenol red-HRP H2O2 redox cycling, absorbance 600 nm | Potency, µM (doses to about 115 µM), for the others: top-dose activity change, negative = H2O2 signal, hits mostly inhibitors | 150 tested, 40% active | AID 2035
# HEK293 viability: counter-screen for GALK inhibitors: HEK293 cell cytotoxicity; HEK-293 viability, ATP luminescence (CellTiter-Glo), 24/48 h; 170 tested, 10% active; shares compounds with Pol eta inh-1; Potency, µM (highest dose often 46.1 µM), inactives show top-dose activity change, negative = cytotoxicity, actives largely listed as inhibitors; note: potency is the fitted concentration of half-maximal effect; % is set by controls: 0 for no effect and ±100 for the full control effect
# Pol kappa inh-2: Pol kappa (human) inhibition, cherry-pick confirmation; shares compounds with Pol eta inh-1; purified Pol-kappa, fluorescent strand-displacement substrate; Potency, µM, most hits filed as inhibitors; 920 tested, 76% active; AID 720501; note: potency is the fitted concentration of half-maximal effect
# Pol eta inh-2: confirmation of human DNA polymerase eta inhibitors; 2,600 tested, 64% active; Pol eta primer extension, TAMRA/BHQ fluorescence, 10 min; Potency, µM, hits mostly inhibitors; shares compounds with Pol eta inh-1; note: potency is the fitted concentration of half-maximal effect
# An asterisk follows results filed as active; ? = inconclusive; · = no result shown; ! = not confirmed by another sample; [ ] = another dose, or the depositor's remark. Most compounds without a hit are left out; they make up all but 2.4% or so of the library. Calls come from the whole dose curve; as a rule, active = well fitted curve in the direction sought with a large enough effect; inconclusive = small, poorly fitted or top-dose-only effect, or another doubt; inactive = no such curve, though single readings can be large; an effect the other way counts as inactive or inconclusive.
SMILES,POLB inh,Pol iota inh,Pol eta inh-1,Pol kappa inh-1,TDP1 inh,Pol eta inh-2,others
Oc1ccc(NCc2ccc(OCc3ccccc3)cc2)cc1,2%,10µM*,79µM*!,?,8%,?,
O=C(N=Nc1c(O)[nH]c2ccc([N+](=O)[O-])cc12)c1cc(-c2ccccc2Cl)nc2ccccc12,?,?,?,-12%[60.1 µM],5%,·,Pol kappa inh-2=?
Cc1ccc(C(=O)OCC(=O)c2ccc(CC(=O)N3CCOCC3)s2)cc1C,·,22µM*,13µM*,79µM*,-17%,?,
CN1CCc2nc3sc(C(=O)c4ccc(F)cc4)c(N)c3cc2C1,13%,25%,-19%,2%,6%,·,
Cc1oc(C(=O)O)cc1CSCc1ccoc1C(=O)O,-16%,?,3.2µM*,?,·,30*,
Cc1ccc2nc(N3C(=O)C(O)=C(C(=O)c4ccc(C)o4)C3c3ccco3)sc2c1 (stereo not drawn),·,?,?,-36%,-9%,·,
Cc1ccc(C2C(/C=C3/SC(=S)NC3=O)=C(c3cccs3)Oc3ccccc32)cc1 (stereo not drawn),32µM*,?,71µM*,?,11%,?,Pol kappa inh-2=?
COC(=O)c1ccc(CSc2ccc3nnc(-c4ccccn4)n3n2)o1,-4%,19%,-16%,0%,-2%,·,GALK confirm=-7%;Redox cycling=1%;HEK293 viability=-1%
COc1ccc(/C=C\c2onc(C)c2S(=O)(=O)N2CCC(C(=O)Nc3ccc(C)cc3C)CC2)cc1,-3%,6%,-21%,1%,0%,·,
Cc1oc(C(=O)O)cc1CSCc1cc(C(=O)O)c(C)o1,22µM*,?,3.2µM*,?,·,27*,
Cc1ccc(-c2csc3ncn(CC#N)c(=O)c23)cc1C,32µM*,28µM*,20µM*,79µM*,·,54*,Pol kappa inh-2=60*
O=C(NCc1ccccc1)[C@]1(C(F)(F)F)C[C@H](CCCO)CCCO1,·,-16%,·,3%,6%,·,
O=C(COc1cc2oc(=O)cc(-c3ccccc3)c2cc1Cl)NC(Cc1c[nH]c2ccc(O)cc12)C(=O)O (stereo not drawn),?,?,50µM*,-5%,·,?,
CS(=O)(=O)c1ccc(C(=O)OC2CCOC2=O)cc1[N+](=O)[O-] (stereo not drawn),?,?,20µM*,-28%,·,38*,
CC(CNC(=O)C1CCN(Cc2cc3ccccc3n2Cc2ccccc2)CC1)c1ccccc1 (stereo not drawn),6%,-2%,-18%,-7%[60.1 µM],0%,·,
COc1ccc(OCCCC(=O)OCC(=O)Nc2ncc(Cl)cc2Cl)cc1,·,?,40µM*,-31%,·,85*,Pol kappa inh-2=?
COc1cc(O)c(C(C)=O)c(OC)c1,·,20%,-4%,7%,10%[56.1 µM],·,
Cc1cc(C(=O)N/N=C/c2cc(Br)c(Br)o2)n[nH]1,45µM*,14µM*,18µM*,79µM*,-20%,60*,Pol kappa inh-2=47*
Cc1ccc(C)c(Cn2nnc3c(=O)[nH]c(C(=O)NCc4ccco4)nc32)c1,4%,22µM*,32µM*,89µM*,5%,76*,
CCCCCCNc1ncnc2c1sc1nc(N3CCOCC3)c3c(c12)CCCC3,16%,?,-3%,-24%,0%,·,
COc1ccccc1NC(=O)c1cc2cc3ccc(OC)c(Cl)c3nc2s1,2.8µM*,-27%,?,-9%[60.1 µM],?,?,Pol kappa inh-2=21*
COc1cccc2c3c(c(C)nc12)CC(CO)O3 (stereo not drawn),·,·,·,·,7%,·,
CN(Cc1ccccc1)C(=O)C1CCN(S(=O)(=O)c2ccc3nc4c(c(C(=O)O)c3c2)CCCC4)CC1,28µM*!,?,28µM*,79µM*,-12%,?,
CN(C)c1c(Cl)cc(/C=C/c2ccnc3ccccc23)cc1Br,·,?,·,-3%,·,·,
CCOC(=O)CN1C(=O)N[C@@H](c2ccccc2)[C@H](C(=O)OC)[C@H]1C,·,·,·,·,9%[21 µM],·,
SMILES,POLB inh,Pol iota inh,Pol eta inh-1,Pol kappa inh-1,TDP1 inh,Pol eta inh-2,others
COc1ccc2c(c1OC)C(=O)N1C2SC[C@H]1C(=O)NCCC(C)C (stereo partly drawn),25%,?,-14%,-22%,·,·,
CCN(CC)S(=O)(=O)c1ccc(NC(=O)Cc2cccs2)cc1,28µM*,?,56µM*,-27%,-3%,?,
Cc1csc(N/N=C/c2ccc(O)c([N+](=O)[O-])c2)n1,25µM*,13µM*,7.1µM*,22µM*,?,38*,
CC(=O)C1=C(C)OC2(O)c3ccccc3C(=O)C12O (stereo not drawn),9%,1µM*,79µM*,-10%,-3%,?,
O=C(Nc1cccnc1Cl)c1cc(-c2ccc(Cl)cc2)on1,20%,35%,-14%,-11%,7%,·,
CCOC(=O)C1CCN(C(=O)CN2c3ccc(C(C)C)cc3-c3ccccc3S2(=O)=O)CC1,18%,3%,-21%,-11%,2%,·,
N#Cc1c(N)n(-c2cccc(C(=O)O)c2)c2nc3ccccc3nc12,4%,31%,40µM*,-14%,5%,54*,
Cc1ccc(C(=O)C2C(=O)c3ccccc3C2=O)cc1,13%,-14%,3%,-1%[60.1 µM],5%,·,
NC(=O)C(CC(=O)O)NC(=O)[C@@H]1CCOc2c(I)cc([N+](=O)[O-])cc2C(=O)N[C@@H](CCC(=O)O)C(=O)N[C@@H](CO)C(=O)N1 (stereo partly drawn),-10%,?,?,?,4%,·,
COc1ccc(OC)c(/C=C2\S/C(=N/NC(=O)c3ccc4ccccc4c3)NC2=O)c1,0%,-4%,20µM*,-21%,5%,·,Pol kappa inh-2=?
N#C/C(=C(/O)c1cc2ccccc2o1)c1nc2ccccc2s1,35%,16%,-27%,3%,1%,·,GALK confirm=?;Redox cycling=-2%;HEK293 viability=-7%

# Screens (PubChem BioAssay)
